A number with no mark means an inactive call. The rule behind the calls is not given here.

What is called inhibition is the change of the read-out against control, counted positive when it falls.

The target in this test is Lethal factor (Bacillus anthracis) (UniProt P15917). The test can be described thus: Lethal factor protease inhibitors, Bacillus anthracis, multiplex microsphere cleavage assay, validation set (AID 588461). Conditions: flow cytometry, at 10 µM, hits give high values. (In general: In flow cytometry, cells or beads pass a laser one at a time.)
For the compound `N/C(=N\OC(=O)CCCOc1ccc(Cl)cc1Cl)c1ccncc1`, the inhibition is 1%.

As to `CS(=O)(=O)Oc1ccc2c(c1)O/C(=C\C=C\c1ccccc1)C2=O`, the inhibition was 25%.

Turning to `C=CCNC(=O)c1ccc(-c2cccc([N+](=O)[O-])c2)o1`, the inhibition is -3%.

For `CC1CCCC(C)N1NC(=O)c1ccc(Cl)c(S(N)(=O)=O)c1` (centres undefined), the inhibition is 5.8%.

Turning to `COc1ccc(CCN2C(=O)CSC2c2ccc(OC)c(OC)c2)cc1OC` (centres undefined), the inhibition is 6.7%.

Consider `CC[N+](C)(C)c1cccc(O)c1`, for which the inhibition was 0.7%.

As to `COc1cc2c(cc1OC)/C(=C/c1ccc(Cl)cc1)C(=O)OC2`, the inhibition was -1.5%.

For the compound `CCn1c(/C=C/c2ccccc2)nc2ccccc2c1=O`, the inhibition was 7.2%.

As for `CC(COc1ccccc1)N(CCCl)Cc1ccccc1` (centres undefined), the inhibition is -5.9%.

As for `CC(C)=CCCC(C)CN1CCC(N2CCC(C(=O)N3CCCC3)CC2)CC1` (centres undefined), the inhibition was -1.1%.

Regarding `NC(N)=N/N=C/c1ccc(OS(=O)(=O)c2ccccc2)cc1`, the inhibition was -1.4%.

For `O=P(c1ccccc1)(c1ccccc1)c1nc(-c2ccc(Cl)cc2)oc1N1CCOCC1`, the inhibition was 0.6%.

As to `COc1cc2c(cc1OC)C1(CCCC1)CNC2c1cccc([N+](=O)[O-])c1` (centres undefined), the inhibition is -9.4%.

With `CCOC(=O)c1ccc(N2C(=O)C(CC(=O)NC)N(CCc3ccc(OC)c(OC)c3)C2=S)cc1` (centres undefined), the inhibition is -10.1%.

Turning to `COc1ccc(CNC(=O)C2CCCN2C)cc1OC` (centres undefined), the inhibition was 6.2%.

Regarding `Cc1cccc(Oc2coc3cc(OC(=O)c4cncc(Br)c4)ccc3c2=O)c1`, the inhibition was 2%.

In the case of `Cc1cc(/C=N/O)c(C)n1-c1ccc(Br)cc1`, the inhibition was 0.9%.

Turning to `CC(=O)[C@H]1CC[C@H]2[C@@H]3CCC4=CC(=O)CC[C@]4(C)[C@H]3[C@H](O)C[C@]12C`, the inhibition is -5.3%.

With `O=C1c2ccccc2C(=O)N1/N=C/c1ccc(Oc2ccc([N+](=O)[O-])cn2)cc1`, the inhibition was -1.7%.

For the compound `O=C(OCC1OC2OC3(CCCCC3)OC2C2OC3(CCCCC3)OC12)c1ccccc1` (centres undefined), the inhibition is -2.2%.

In the case of `O=C(O)CCCCCCNC(=O)c1cncc(O)c1`, the inhibition is 7.5%.

Regarding `CCOc1ccc2nc(NC(=O)NC3CCCCC3)sc2c1`, the inhibition is -3.9%.

On to `COc1cc(NC(=S)NN2CCN(C)CC2)cc(OC)c1OC`, for which the inhibition was -5.6%.

As to `CC(=O)N(CCC1(C(C)C)CCOC(C)(C)C1)Cc1ccco1` (centres undefined), the inhibition was 0.2%.

As to `CSCCC1NC2(C(=O)Nc3ccc(Cl)cc32)[C@@H]2C(=O)N(C3CCCC3)C(=O)[C@H]12` (some centres undefined), the inhibition is -11.2%.

Turning to `Cc1ccc(CN2CCN(CCCc3ccccc3)CC2CCO)cc1` (centres undefined), the inhibition is -3.4%.

For `C/C=C/c1ccc(OCCCCN2CC(C)CC(C)C2)c(OC)c1` (centres undefined), the inhibition was -6%.

Consider `COc1ccc([C@@H]2Sc3ccccc3N(CCN(C)C)C(=O)[C@@H]2OC(C)=O)cc1`, for which the inhibition was 1%.

In the case of `CC/C(=C(\c1ccc(O)cc1)c1ccc(OCCN(C)C)cc1)c1ccccc1`, the inhibition is -2.3%.

For `COc1ccccc1/C=C/CN1CCN(Cc2ccc(F)cc2)C(CCO)C1` (centres undefined), the inhibition was -1.4%.

For the compound `N#C/C(=C\c1ccc(O)c(O)c1)C(=O)NCCCc1ccccc1`, the inhibition is -2.8%.

As for `CC(C(=O)O)c1ccc(-c2ccccc2)c(F)c1` (centres undefined), the inhibition is 5.7%.

Regarding `COc1cc2[nH]c3c(=O)n(CCN4CCOCC4)cnc3c2cc1OC`, the inhibition was 1%.

For the compound `O=C1[C@@H]2[C@H](Cc3ccc(O)cc3)N[C@]3(C(=O)Nc4ccccc43)[C@@H]2C(=O)N1c1ccc(F)cc1`, the inhibition was -2.6%.

`O=C1OCCN1/N=C/c1ccc([N+](=O)[O-])o1`: the inhibition was -8.7%.

For the compound `CC1CCN(CCOCCOc2ccccc2Br)CC1`, the inhibition is 3.9%.

Regarding `CCCOc1ccc(-c2cc(C(=O)NCC3CCCO3)c3ccccc3n2)cc1` (centres undefined), the inhibition is -5.1%.

Take `Cc1coc2c1c(C)cc1oc(=O)c(Cc3ccccc3)c(C)c12`: the inhibition was -4.3%.

Turning to `COC(=O)C1=NN(C(=O)c2cccc(Br)c2)C(O)(c2ccc(Cl)cc2)C1` (centres undefined), the inhibition was 1.2%.

For the origin of these results see PubChem BioAssay.
